The text below walks through data of article PMC4336329 (PLoS ONE, 2015).

The whole screen tested about 310,000 compounds, of which about 14,000 (4.5%) showed an effect of 50% or more. Effects have a minus sign here. The full list was thinned out, with strong results kept by preference.
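Further: peak tail current of the secondary pulse compared with the same well before compound.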

The test deals with human ether-à-go-go-related gene (hERG) potassium channel (human, UniProt Q12809). Nature of the test: primary screen, population patch clamp on CHO cells stably expressing hERG; higher = less effect of the substance.
Sequence of human ether-à-go-go-related gene (hERG) potassium channel (Q12809 whole entry, looked up): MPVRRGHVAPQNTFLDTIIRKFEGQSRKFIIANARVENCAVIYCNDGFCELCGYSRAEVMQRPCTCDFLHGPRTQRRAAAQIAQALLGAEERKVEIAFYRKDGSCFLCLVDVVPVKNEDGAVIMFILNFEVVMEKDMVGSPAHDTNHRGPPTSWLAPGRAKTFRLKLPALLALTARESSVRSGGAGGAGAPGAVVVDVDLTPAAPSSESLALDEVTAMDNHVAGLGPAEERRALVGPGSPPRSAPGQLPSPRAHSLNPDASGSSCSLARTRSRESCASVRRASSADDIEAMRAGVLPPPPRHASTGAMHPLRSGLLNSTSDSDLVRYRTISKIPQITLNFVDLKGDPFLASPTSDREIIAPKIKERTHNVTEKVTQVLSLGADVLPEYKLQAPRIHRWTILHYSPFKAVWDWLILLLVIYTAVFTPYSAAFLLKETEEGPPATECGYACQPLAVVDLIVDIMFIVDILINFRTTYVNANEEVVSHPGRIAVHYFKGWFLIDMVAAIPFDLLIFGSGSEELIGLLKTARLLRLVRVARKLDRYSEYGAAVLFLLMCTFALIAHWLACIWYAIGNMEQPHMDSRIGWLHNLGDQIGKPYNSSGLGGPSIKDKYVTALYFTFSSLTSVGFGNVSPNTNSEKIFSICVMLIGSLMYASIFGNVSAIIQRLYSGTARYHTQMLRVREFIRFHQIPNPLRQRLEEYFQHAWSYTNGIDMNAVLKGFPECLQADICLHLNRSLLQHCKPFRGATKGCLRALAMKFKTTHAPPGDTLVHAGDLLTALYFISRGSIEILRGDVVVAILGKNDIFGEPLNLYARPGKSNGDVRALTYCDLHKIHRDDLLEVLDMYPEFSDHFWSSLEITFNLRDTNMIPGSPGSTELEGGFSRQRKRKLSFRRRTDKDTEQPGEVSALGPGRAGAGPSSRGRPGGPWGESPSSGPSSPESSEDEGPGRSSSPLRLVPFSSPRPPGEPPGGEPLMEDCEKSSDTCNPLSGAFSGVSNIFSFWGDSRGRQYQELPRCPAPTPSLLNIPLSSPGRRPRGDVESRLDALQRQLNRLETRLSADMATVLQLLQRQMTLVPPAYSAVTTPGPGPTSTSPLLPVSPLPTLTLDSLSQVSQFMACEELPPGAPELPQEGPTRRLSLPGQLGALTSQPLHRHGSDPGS
For `OCC1(Cc2ccccc2)CCCN(Cc2cn[nH]c2-c2ccccc2)C1` (stereo not shown), the “hERG current change (%, negative = inhibition) at 10uM” value is listed as -16.4%.

Take `O=C(c1ccncc1)N1CCN(S(=O)(=O)c2ccccc2Br)CC1`: the “hERG current change (%, negative = inhibition) at 10uM” value is 4.86%.

For `O=C(NC1CCCCC1)C(c1cccs1)N(CC1CCCO1)C(=O)c1csnn1` (stereo not shown), the “hERG current change (%, negative = inhibition) at 10uM” value was determined as -16.1%.

Turning to `CC(=O)NS(=O)(=O)c1ccc(N/C(N)=N/c2nc(C)cc(C)n2)cc1`, the “hERG current change (%, negative = inhibition) at 10uM” value amounted to 13.3%.

As for `CC1CCc2c(sc(NC(=O)C(=O)NCc3ccco3)c2C#N)C1` (stereo not shown), the “hERG current change (%, negative = inhibition) at 10uM” value is -66.3%.

Take `O=C(CSc1ccc2nnc(-c3ccccn3)n2n1)Nc1ccccc1`: the “hERG current change (%, negative = inhibition) at 10uM” value is listed as -23.4%.

In the case of `COc1ccc(/C=C/C(=O)N2CCN(C)CC2)cc1OC`, the “hERG current change (%, negative = inhibition) at 10uM” value is 6.7%.

Consider `Cc1ccc(S(=O)(=O)CCC(=O)OCC(=O)N2c3ccccc3NC(=O)C2(C)C)cc1`, for which the “hERG current change (%, negative = inhibition) at 10uM” value worked out at 14%.

Turning to `CC(C)Cc1nnc(NC(=O)CN2C(=O)NC3(CC(C)CC(C)(C)C3)C2=O)s1` (stereo not shown), the “hERG current change (%, negative = inhibition) at 10uM” value is -20.5%.

Take `COc1ccc2cc(C(=O)C3CCCN(C(=O)c4cc(=O)n(C)c(=O)n4C)C3)ccc2c1` (stereo not shown): the “hERG current change (%, negative = inhibition) at 10uM” value came to -38.4%.

With `N#C/C(=C\c1cc2c(cc1Br)OCO2)c1ccc(C(=O)O)cc1`, the “hERG current change (%, negative = inhibition) at 10uM” value was 13.2%.

In the case of `Cc1ccc(-n2c(C)nn(CCOc3ccccc3)c2=O)cc1`, the “hERG current change (%, negative = inhibition) at 10uM” value is on record as 1.54%.

Turning to `Cc1cc(N2CC(C)OC(C)C2)n2cc(-c3ccccc3)nc2n1` (stereo not shown), the “hERG current change (%, negative = inhibition) at 10uM” value was -61.7%.

Turning to `O=C(NCCN1CCOCC1)/C(=C/c1ccco1)NC(=O)c1ccccc1`, the “hERG current change (%, negative = inhibition) at 10uM” value was -5.48%.

For the compound `O=C(CCCNS(=O)(=O)c1cccc2nsnc12)NCCc1ccccc1`, the “hERG current change (%, negative = inhibition) at 10uM” value is 5.61%.

For `COc1ccccc1N1CCN(C2CCCN(Cc3ccccc3OCCO)C2)CC1` (stereo not shown), the “hERG current change (%, negative = inhibition) at 10uM” value is listed as -25.5%.

Regarding `O=C(Cc1cccs1)N1CCC(c2nc3c(nnn3Cc3ccc(F)cc3)c(=O)[nH]2)CC1`, the “hERG current change (%, negative = inhibition) at 10uM” value stood at -38.9%.

On to `CCCCCc1cc(=O)oc2c(C(CCN3CCCCC3)c3ccc4c(c3)OCO4)c(OC)cc(OC)c12` (stereo not shown), for which the “hERG current change (%, negative = inhibition) at 10uM” value is given as -54.3%.

On to `CCCCn1c(NS(=O)(=O)c2ccccc2)c(C(=O)OCC)c2nc3ccccc3nc21`, for which the “hERG current change (%, negative = inhibition) at 10uM” value was -23.9%.

For the compound `O=C(c1ccccn1)N1N=C2/C(=C/c3ccccc3)CCCC2C1c1ccccc1` (stereo not shown), the “hERG current change (%, negative = inhibition) at 10uM” value is reported as -37.1%.

Turning to `O=C(c1cccs1)N1CCn2c1nc1ccccc12`, the “hERG current change (%, negative = inhibition) at 10uM” value is -25.5%.

As for `Cn1c(=O)c2c(nc(N3CCOCC3)n2C)n(C)c1=O`, the “hERG current change (%, negative = inhibition) at 10uM” value is given as -4.44%.

For the compound `COc1ccc(CCN2CN(S(=O)(=O)c3ccccc3)c3nc4ccccc4nc32)cc1OC`, the “hERG current change (%, negative = inhibition) at 10uM” value was -0.784%.

For the compound `COC(=O)c1cc(NC(=O)CCc2c(C)nc3ncnn3c2C)cc(C(=O)OC)c1`, the “hERG current change (%, negative = inhibition) at 10uM” value amounted to -36.1%.

Take `Cc1ccc(N2C(=O)C(NC(=O)c3c(F)cccc3F)(C(F)(F)F)C3=C2CC(C)(C)CC3=O)cc1` (stereo not shown): the “hERG current change (%, negative = inhibition) at 10uM” value is reported as 9.34%.

As for `Cc1ccccc1-n1nc2c(c1NC(=O)c1ccc(Br)o1)CSC2`, the “hERG current change (%, negative = inhibition) at 10uM” value is listed as -7.03%.

For `CC(C)(C)C(=O)Cn1ncc(N2CCOCC2)c(Cl)c1=O`, the “hERG current change (%, negative = inhibition) at 10uM” value is -71.9%.

Take `NC(=O)c1ccc(-n2nnnc2SCC(=O)Nc2ccccc2-c2ccccc2)cc1`: the “hERG current change (%, negative = inhibition) at 10uM” value was -58.1%.

Take `COc1ccc(NC(=O)c2nn(C)c(=O)c3ccccc23)cc1S(=O)(=O)Nc1ccccc1Cl`: the “hERG current change (%, negative = inhibition) at 10uM” value turned out to be 26%.

As to `COc1ccccc1OCC(=O)NCCSCc1ccc(Cl)cc1`, the “hERG current change (%, negative = inhibition) at 10uM” value was determined as -45%.

On to `Cc1ccc2c(CC(=O)NCC3(N4CCOCC4)CCCCC3)coc2c1C`, for which the “hERG current change (%, negative = inhibition) at 10uM” value is on record as -25.5%.

As for `Cn1nc(C(=O)Nc2ccccc2N2CCOCC2)ccc1=O`, the “hERG current change (%, negative = inhibition) at 10uM” value is on record as -24.4%.

On to `CN(C)CCNC(=O)c1ccccc1-c1cc2ccccc2c(=O)o1`, for which the “hERG current change (%, negative = inhibition) at 10uM” value is -54.6%.

Regarding `C=CCNC(=O)CC(=O)N/N=C/c1ccc(F)cc1`, the “hERG current change (%, negative = inhibition) at 10uM” value is -3.54%.

On to `CCOC(=O)COn1c(-n2nc(C)cc2C)nc2ccccc2c1=O`, for which the “hERG current change (%, negative = inhibition) at 10uM” value stood at 0.487%.

In the case of `O=C(NCCCO)C(=O)NCC(c1ccc2c(c1)OCO2)N1CCN(c2ccc(F)cc2)CC1` (stereo not shown), the “hERG current change (%, negative = inhibition) at 10uM” value is on record as -41.4%.

Regarding `O=C(Cn1cccc1C(=O)c1ccccc1)NCCN1CCCCCC1`, the “hERG current change (%, negative = inhibition) at 10uM” value is given as -35.3%.

With `CC(=O)Nc1ccc(/C=N/N2CCCCC2)cc1`, the “hERG current change (%, negative = inhibition) at 10uM” value was 16.5%.

`Cc1ccccc1OCC(O)Cn1c(=N)n(Cc2ccccc2)c2ccccc21.Cl` (stereo not shown): the “hERG current change (%, negative = inhibition) at 10uM” value is listed as -73%.

For the compound `Cc1cc(C)cc(NC(=O)CCN2CCCC2)c1`, the “hERG current change (%, negative = inhibition) at 10uM” value worked out at -15.8%.

Regarding `CN(C)c1ccc2c3c(ccc(N(C)C)c13)COC2`, the “hERG current change (%, negative = inhibition) at 10uM” value turned out to be -34.8%.

Turning to `CCN(CC(=O)NC(=O)NC1CCCCC1)Cc1nc2ccccc2c(=O)[nH]1`, the “hERG current change (%, negative = inhibition) at 10uM” value is given as -8.1%.

For `O=C(NCCCN1CCOCC1)C(=O)N/N=C/c1ccccc1`, the “hERG current change (%, negative = inhibition) at 10uM” value is -20.2%.

Take `O=c1[nH]c(=O)n(C2CCCCCC2)c(O)c1C=NC1CCN(Cc2ccccc2)CC1`: the “hERG current change (%, negative = inhibition) at 10uM” value was -53.2%.

For the compound `CCOC(=O)c1sc2nc(CSc3ccccc3)nc(N3CCC(C(N)=O)CC3)c2c1C`, the “hERG current change (%, negative = inhibition) at 10uM” value is given as 17.5%.

In the case of `CCOCC(=O)N1CCN(c2ccc([N+](=O)[O-])cc2)CC1`, the “hERG current change (%, negative = inhibition) at 10uM” value is recorded as -71.8%.
